Screens: PubChem BioAssay, several laboratories
Most compounds without a hit are left out; they make up all but 3% or so of the library.
HIF-2a block: HIF-2a inhibition | 360,000 compounds, 0.72% hits | AID 624352 | 786-0 RCC cells HIF-2a reporter, luciferase luminescence, overnight | inhibition, % at 18.8 µM;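 active means inhibition of the luminescence signal of 40% or more relative to plate controls, in a single-dose primary screen at 18.75 µM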
KKLEB tox: reduces viability of KKLEB cystic fibrosis airway cells; AID 602141; KKLEB CF airway cells viability, ATPlite luminescence, overnight; hits give low values; cells stimulated with P. aeruginosa culture filtrate; activity change (cytotoxicity), % at 5 µM; 360,000 compounds, 0.36% hits;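 active means corrected activity change at or below -50% at 5 µM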
CF NFkB block: inhibitors of cystic fibrosis induced NF-kB; 360,000 compounds, 0.86% hits; KKLEB NF-kB-GFP reporter, PAF-induced, GFP fluorescence overnight; AID 588850; inhibition, % at 5 µM;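 active means at least 50% inhibition at 5 µM, scaled per plate between neutral and stimulator controls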;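 further: PAF is a Pseudomonas aeruginosa culture filtrate used as stimulus; plate controls were PAF-stimulated DMSO wells for no effect and unstimulated DMSO wells for full effect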
MITF TRPM1 inh: inhibitors of MITF-driven TRPM1 promoter in melanoma cells; inhibition, % at 12.5 µM; SK-MEL-5 TRPM1 promoter luciferase, 24 h; 330,000 compounds, 0.83% hits;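 active means mean inhibition across replicates of 60% or more, whatever share of single replicates reaches that level; inconclusive means some that reach 60%, reason not given; inactive means mean inhibition across replicates below 60%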
Peg3 prom inh-1: Peg3 promoter activity inhibition; 360,000 compounds, 1.7% hits; AID 588405; inhibition, % at 20 µM; HeLa PEG-Prom luciferase reporter, luminescence, overnight;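 active means inhibition of at least 50% at 20 µM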
ABHD5 PLIN5 PPI: inhibitors of human ABHD5-perilipin-5 interaction | Split G. princeps luciferase complementation, luminescence, 4 h | inhibition, % at 4 µM | 360,000 compounds, 0.78% hits | AID 602281;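 active means inhibition above the mean inhibition across every tested compound plus 3 SD, cut at about 22% in these data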;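 further: 0% = DMSO only wells and the 100% control is not disclosed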
Target sequence (Q00G26 whole entry, looked up): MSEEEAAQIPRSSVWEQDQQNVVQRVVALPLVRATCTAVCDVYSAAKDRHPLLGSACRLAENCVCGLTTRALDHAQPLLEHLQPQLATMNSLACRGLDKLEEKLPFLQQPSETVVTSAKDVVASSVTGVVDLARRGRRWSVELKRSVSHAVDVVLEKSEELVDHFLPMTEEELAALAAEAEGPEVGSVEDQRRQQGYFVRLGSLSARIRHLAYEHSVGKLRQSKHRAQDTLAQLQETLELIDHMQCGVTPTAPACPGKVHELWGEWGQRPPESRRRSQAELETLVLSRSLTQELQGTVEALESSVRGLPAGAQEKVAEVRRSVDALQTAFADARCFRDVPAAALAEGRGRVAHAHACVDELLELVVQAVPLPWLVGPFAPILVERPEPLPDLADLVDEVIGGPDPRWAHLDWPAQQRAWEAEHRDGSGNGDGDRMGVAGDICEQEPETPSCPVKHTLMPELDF
Target sequence (Q8WTS1 whole entry, looked up): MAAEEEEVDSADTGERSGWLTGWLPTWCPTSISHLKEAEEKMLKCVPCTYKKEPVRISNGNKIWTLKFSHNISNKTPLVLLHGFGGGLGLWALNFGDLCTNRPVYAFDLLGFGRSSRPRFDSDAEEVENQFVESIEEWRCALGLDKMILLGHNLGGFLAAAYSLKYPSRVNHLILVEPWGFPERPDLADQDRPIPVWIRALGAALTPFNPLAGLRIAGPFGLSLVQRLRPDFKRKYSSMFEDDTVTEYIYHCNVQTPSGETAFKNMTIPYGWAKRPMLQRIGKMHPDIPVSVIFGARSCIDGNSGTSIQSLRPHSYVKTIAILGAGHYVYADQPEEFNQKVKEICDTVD
Peg3 prom inh-2: Peg3 promoter inhibition confirmation. shares compounds with Peg3 prom inh-1. inhibition, % at 20 µM. 1,300 compounds, 84% hits. HeLa PEG-Prom luciferase reporter, luminescence, overnight. AID 602417;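 active means at 20 µM dose, 40% or more inhibition averaged across four replicates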
* = called active by the depositor; ! = not active in a repeat.

Screening O=C(C[C@H]1C[C@H](C(=O)N2CCCCC2)[C@@]2(CCc3ccccc3)c3[nH]c4ccc(Cl)cc4c3CCN2C1=O)NCCc1ccccn1 returned HIF-2a block 7, KKLEB tox 2, CF NFkB block 35, MITF TRPM1 inh 52, Peg3 prom inh-1 69*, ABHD5 PLIN5 PPI 0 and Peg3 prom inh-2 88*.
Screening CN1C=Nc2c(ncn2C2CCC(CO)O2)C1O (stereo unspecified) returned HIF-2a block 4 and ABHD5 PLIN5 PPI -1.
Screening COc1ccccc1-c1cc2nc(C)cc(C)n2n1 returned HIF-2a block -103, KKLEB tox 10, CF NFkB block -12, MITF TRPM1 inh -28, Peg3 prom inh-1 -65 and ABHD5 PLIN5 PPI 1.
For COc1cc(Cc2cc(OC)c(O)c(OC)c2)cc(OC)c1O the results were HIF-2a block 6, KKLEB tox -2, CF NFkB block 14, Peg3 prom inh-1 -3 and ABHD5 PLIN5 PPI 0.
Screening CCC(=C(c1ccc(OC)cc1)c1ccc(OC)cc1)c1cn(CC(O)CN2CCN(C)CC2)c2ccccc12 (stereo unspecified) returned HIF-2a block 12, KKLEB tox -25, CF NFkB block 21, MITF TRPM1 inh 86*, Peg3 prom inh-1 105*, ABHD5 PLIN5 PPI 17 and Peg3 prom inh-2 101*.
CCN1CCc2c(sc(NC(=O)c3ccc(S(=O)(=O)N4CCOCC4)cc3)c2C(=O)OC)C1 was read as HIF-2a block 17, KKLEB tox 1, CF NFkB block -23, MITF TRPM1 inh 2, Peg3 prom inh-1 76*, ABHD5 PLIN5 PPI 2 and Peg3 prom inh-2 -20.
Screening CC1CC(C)CN(C(=O)CCNC(=O)Cn2ccc3ccccc3c2=O)C1 (stereo unspecified) returned HIF-2a block 15, KKLEB tox 3, CF NFkB block 7, MITF TRPM1 inh -9, Peg3 prom inh-1 8 and ABHD5 PLIN5 PPI 3.
COc1cccc(CN2CCN(Cc3cccc4nonc34)CC2CCO)c1 (stereo unspecified) was read as HIF-2a block 8, KKLEB tox 0, CF NFkB block -1, MITF TRPM1 inh 4, Peg3 prom inh-1 14 and ABHD5 PLIN5 PPI -1.
CCOC(=O)c1c(NC(C)=O)sc2c(OCCN(CC)CC)c(Br)ccc12 was read as HIF-2a block -2, KKLEB tox -2, CF NFkB block -26, MITF TRPM1 inh -24, Peg3 prom inh-1 27 and ABHD5 PLIN5 PPI 6.
Screening COc1ccc(/C=N/Nc2nc(-c3cccc(S(=O)(=O)N4CCCC4)c3)cs2)cc1OC returned HIF-2a block -38, KKLEB tox -4, CF NFkB block -17, MITF TRPM1 inh -10, Peg3 prom inh-1 -20 and ABHD5 PLIN5 PPI 2.
Screening c1ccc(CCNc2nc(-c3ccncc3)nc3ccccc23)cc1 returned HIF-2a block 17, KKLEB tox -25, CF NFkB block 9, MITF TRPM1 inh 18, Peg3 prom inh-1 56*, ABHD5 PLIN5 PPI 8 and Peg3 prom inh-2 69*.
For O=C(COC(=O)Cn1cnc2ccccc21)Nc1ccc(OC(F)F)cc1 the results were HIF-2a block 1, KKLEB tox 11, CF NFkB block -12, MITF TRPM1 inh 2, Peg3 prom inh-1 3 and ABHD5 PLIN5 PPI 7.
Screening CCn1c2ccccc2c2cc(NC(=O)C(C)OC(=O)c3ccc(NC(=O)CC#N)cc3)ccc21 (stereo unspecified) returned HIF-2a block 2, KKLEB tox -65*, CF NFkB block 45, MITF TRPM1 inh 46, Peg3 prom inh-1 67*, ABHD5 PLIN5 PPI 9 and Peg3 prom inh-2 55*.
`COC(=O)C=CSC(=S)C1CCCC1=N` (stereo unspecified) gave HIF-2a block -197, KKLEB tox 0, CF NFkB block 12, Peg3 prom inh-1 -175 and ABHD5 PLIN5 PPI -8.
For CC(=O)C1CCC2C3CCC4=CC(=O)CCC4(C)C3(Br)C(=O)CC12C (stereo unspecified) the results were HIF-2a block -3, KKLEB tox 4, CF NFkB block 0, MITF TRPM1 inh -1, Peg3 prom inh-1 12 and ABHD5 PLIN5 PPI 2.
Screening COc1cccc(-n2nc(C(N)=O)c(O)cc2=O)c1 returned HIF-2a block 10, KKLEB tox 7, CF NFkB block -5, MITF TRPM1 inh 5, Peg3 prom inh-1 4 and ABHD5 PLIN5 PPI -10.
`CC1CCN(c2nc3ccc(C(=O)O)cc3s2)CC1` gave HIF-2a block 89*, KKLEB tox 7, CF NFkB block -7, MITF TRPM1 inh 90*, Peg3 prom inh-1 106*, ABHD5 PLIN5 PPI 5 and Peg3 prom inh-2 87*.
Screening O=C1C=CC(=O)N1Cc1ccncc1 returned HIF-2a block 4, KKLEB tox 7, CF NFkB block -23, MITF TRPM1 inh 8, Peg3 prom inh-1 12 and ABHD5 PLIN5 PPI 0.
`CCCCN(C)CCNC(=O)c1cc(-c2cccnc2)nc2ccc(S(=O)(=O)N3CCC(C)CC3)cc12` gave HIF-2a block 25, KKLEB tox -5, CF NFkB block 14, MITF TRPM1 inh 12, Peg3 prom inh-1 96*, ABHD5 PLIN5 PPI -2 and Peg3 prom inh-2 74*.
For Cc1cc(-n2c(SCC(=O)Nc3ccc(Br)cc3)nc3n[nH]c(C)c3c2=N)ccc1Cl the results were HIF-2a block 2, KKLEB tox -20, CF NFkB block 32, MITF TRPM1 inh 14, Peg3 prom inh-1 85*, ABHD5 PLIN5 PPI -4 and Peg3 prom inh-2 40.
For Fc1c(F)c(F)c(/C=N/NC(=S)Nc2cccnc2)c(F)c1F the results were HIF-2a block 20, KKLEB tox -17, CF NFkB block 37, MITF TRPM1 inh 5, Peg3 prom inh-1 101*, ABHD5 PLIN5 PPI -5 and Peg3 prom inh-2 44*.
Screening CC(/C=C/c1ccccc1)=N/NC(=O)c1cc([N+](=O)[O-])cc([N+](=O)[O-])c1 returned HIF-2a block 13, KKLEB tox 4, CF NFkB block 17, MITF TRPM1 inh 46, Peg3 prom inh-1 51*, ABHD5 PLIN5 PPI 4 and Peg3 prom inh-2 51*.
`COC1OC2COC(c3ccccc3)OC2C(O)C1NC(C)=O` (stereo unspecified) gave HIF-2a block 1, KKLEB tox -11, CF NFkB block -2, MITF TRPM1 inh 5, Peg3 prom inh-1 5 and ABHD5 PLIN5 PPI 5.
Screening CC(C)C[C@H](NC(=O)c1[nH]cnc1C(=O)Nc1ccc(CNC(=O)OC(C)(C)C)cc1)C(=O)OCc1ccccc1 returned HIF-2a block 6, KKLEB tox 14, CF NFkB block -39, MITF TRPM1 inh 2, Peg3 prom inh-1 39 and ABHD5 PLIN5 PPI -8.
`O=C(/C=C/c1ccccc1)NC(NC(=S)Nc1cccc(Cl)c1)C(Cl)(Cl)Cl` (stereo unspecified) gave HIF-2a block 32, KKLEB tox -4, CF NFkB block 7, MITF TRPM1 inh 20, Peg3 prom inh-1 79*, ABHD5 PLIN5 PPI -2 and Peg3 prom inh-2 67*.
